From PubChem BioAssay (NCI) come the findings set out here.

This is part of a sample that, as a whole, favours compounds with a hit. Of some 83,000 tested, about 20% had one in any assay.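 Activity criterion: percent growth below 10, measured after cells in 96-well plates were exposed to a single compound concentration for 48 hours.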 Calls of active or inactive are those of the source.

The assay relates to HCT-116 colon. Description: NCI-60 one-dose screen, 48 h (100 = growth as untreated, 0 = no growth, -100 = all killed). As to conditions: 10 µM.
In the case of `COc1ccc(C2c3sc4ccc(C)cc4c3Oc3nc(N)nc(N)c32)cc1` (centres undefined), the growth was 86.9% (inactive). With `Cc1cc(N=C2NC(=O)S/C2=C\c2ccc(F)cc2)n[nH]1`, the growth was -51.5% (active). As to `Cn1cc(-c2nnc(N)nc2-c2c[nH]c3ccccc23)c2cc(Br)cnc21`, the growth was 22.8% (inactive). Then `O=C(CC(=O)Nc1ccc(Oc2ncnc3scc(Nc4n[nH]c(=S)s4)c23)cc1)Nc1ccc(Cl)cc1`, with 92.5% (inactive); and `O=C1NC2C=CC=CC2/C1=C1/SC(=S)N(C2CC(=O)N(c3ccc(Br)cc3)C2=O)C1=O` (centres undefined), with 103% (inactive); and `CC1(C)CC(=O)C2=C(C1)N(Cc1ccc(C(=O)O)cc1)C1=C(C(=O)CC(C)(C)C1)C2c1ccc(Cl)cc1`, with 106% (inactive).

Turning to `Cc1ccc2c(c1)C(=O)/C(=C/c1ccc([N+](=O)[O-])cc1)S2`, the growth was 14.3% (inactive). Then `O=C(Nc1ccc(OCc2ccc(Cl)cc2)cc1)Nc1ccc(Cl)c(C(F)(F)F)c1`, with 3.96% (active); and `Cn1cc(-c2nc(N)nnc2-c2c[nH]c3ccccc23)c2cc(Br)cnc21`, with 7.04% (active). `O=C(CSc1nc2ccccc2c(=O)n1-c1ccc(Cl)cc1)Nc1ccc(-c2nc3ccccc3[nH]2)cc1`: the growth was -84.3% (active). Take `Cc1ccc2c(c1)C(=O)/C(=C/c1c[nH]c3ccccc13)S2`: the growth is 14.2% (inactive). As for `COc1cccc(O)c1/C=C1\SCc2cc3c(OC)cccc3[o+]c21`, the growth is 107% (inactive). Regarding `COc1cc(C2CC(c3ccc(Oc4ccc(Cl)cc4)cc3)=NN2c2nc(-c3ccc(Cl)cc3)c(C#N)c(N3CCOCC3)n2)cc(OC)c1OC` (centres undefined), the growth is 106% (inactive).

With `O=C(Nc1ccc(OCC(=O)c2ccc(Cl)cc2)cc1)Nc1ccc(Cl)c(C(F)(F)F)c1`, the growth was 50.8% (inactive). As for `Cc1ccc2sc3c(c2c1)Oc1nc[nH]c(=O)c1C3c1cccc(F)c1` (centres undefined), the growth is 89.3% (inactive). As to `Cc1cc(N=C2NC(=O)/C(=C/c3cc(C(C)(C)C)c(O)c(C(C)(C)C)c3)S2)n[nH]1`, the growth was 3.45% (active).

Regarding `COc1ccc(C2c3sc4ccc(C)cc4c3Oc3nc[nH]c(=O)c32)cc1` (centres undefined), the growth is 90.2% (inactive). `COc1cccc(C(=O)CSc2nc(-c3ccc(OCc4ccccc4)c(OC)c3)c(C#N)c(=O)[nH]2)c1`: the growth was 99.6% (inactive). Take `Cc1ccc(COc2ccc(NC(=O)Nc3ccc(Cl)c(C(F)(F)F)c3)cc2)cc1`: the growth is 69.7% (inactive).

In the case of `CC(C)(C)c1cc(/C=C2\S/C(=N/c3ncn[nH]3)NC2=O)cc(C(C)(C)C)c1O`, the growth was 7.92% (active). On to `Cn1cc(/C=C(/SS/C(=C/c2cn(C)c3cccc(C(=O)O)c23)C(=O)O)C(=O)O)c2c(C(=O)O)cccc21`, for which the growth is 118% (inactive).

Turning to `COc1ccc(C(=O)COc2ccc(NC(=O)Nc3ccccc3)cc2)cc1`, the growth is 91% (inactive).

For the compound `CCn1c(SCC(=O)Nc2ccc(-c3nc4ccccc4[nH]3)cc2)nc2ccccc2c1=O`, the growth is -81.4% (active). Take `O=C(Nc1ccc(OCc2ccc(F)cc2)cc1)Nc1ccc(Cl)c(C(F)(F)F)c1`: the growth is 4.96% (active).

`O=C(CC(=O)Nc1ccc(Oc2ncnc3scc(Nc4n[nH]c(=S)s4)c23)cc1)Nc1ccc(Br)cc1`: the growth was 107% (inactive). In the case of `COc1ccc(C(=O)COc2ccc(NC(=O)Nc3ccc(Cl)c(C(F)(F)F)c3)cc2)cc1`, the growth was 25.9% (inactive). On to `O=C(Nc1ccc(Oc2ncnc3scc(Nc4n[nH]c(=S)s4)c23)cc1)C1(C(=O)Nc2cccc(C(F)(F)F)c2)CC1`, for which the growth is 99.7% (inactive). For `O=C1NC(=S)S/C1=C\c1cn(-c2ccccc2)nc1-c1ccc([N+](=O)[O-])cc1`, the growth is 5% (active). Then `O=C(CSc1nc2ccccc2c(=O)n1-c1ccc(Cl)cc1)Nc1ccc(-c2nc3ccc([N+](=O)[O-])cc3[nH]2)cc1`, with 19.1% (inactive).
